SARS PLpro yeast = blocks SARS-CoV papain-like protease in a yeast assay | Potency, µM (series often up to 32.9 µM), actives largely listed as activators | S. cerevisiae expressing SARS-CoV PLpro, growth rescue | 330,000 compounds, 0.19% hits; also: nearly all actives have a fitted effect of over 55% in size
Pf growth 48h = inhibits P. falciparum growth in the first generation, 48 h; AID 504832; 310,000 compounds, 5.9% hits; Potency, µM (highest dose often 28.7 µM), hits mostly inhibitors; P. falciparum luciferase growth in erythrocytes, 48 h; active = well fitted inhibition curve with a large enough effect; inconclusive = small, poorly fitted or top-dose-only effect, or another doubt; inactive = no such curve, though single readings can be large or run the other way
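Cell-based growth assay: transgenic P. falciparum expressing firefly luciferase, cultured in red cells within RPMI 1640 containing 0.5% w/v Albumax, 24 mM bicarbonate and gentamycin. A drop in luciferase activity indicates inhibition.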
NS1 inh = blocks influenza NS1 protein function. Potency, µM (highest dose often 46.1 µM). AID 2326. 270,000 compounds, 0.4% hits; also: actives are rising curves; nearly all actives have a fitted effect of over 50% in size
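Read-out: OD600 growth recovery of NS1-expressing budding yeast. Cells grown overnight at 30C in -URA glucose medium, washed, resuspended and diluted 1:100 in 2% galactose assay medium, pH 6.0. Same strain lacking NS1 served as positive control.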
Pf growth 96h = inhibits malaria parasite growth, 96 h | P. falciparum luciferase reporter growth, 96 h | Potency, µM (doses to about 28.7 µM), most hits filed as inhibitors | 320,000 compounds, 6.9% hits | AID 504834; active = well fitted inhibition curve with a large enough effect; inconclusive = small, poorly fitted or top-dose-only effect, or another doubt; inactive = no such curve, though single readings can be large or run the other way
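P. falciparum expressing integrated firefly luciferase, in erythrocytes at 2% hematocrit, 0.05% parasitemia, incubated with compounds 96 h at 37 C, 5% CO2. Growth inhibition read as loss of luminescence; two-generation exposure targets delayed-death apicoplast inhibitors.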
Shiga toxin inh = Shiga toxin inhibition; 290,000 compounds, 9.2% hits; inhibition, % at 38.7 µM; Vero cells, Shiga toxin protein synthesis inhibition reporter; AID 2315; in the data active = inhibition mostly above about 28%, no sharp cut-off; inactive = mostly below about 43%
CHX counter = affects cycloheximide protein synthesis inhibition readout, counter-screen | cell reporter, cycloheximide protein synthesis inhibition counterscreen | max response, % | 300,000 compounds, 12% hits; in the data active = max response mostly above about 13%, no sharp cut-off; inactive = mostly below about 14%; also: read at 38.3 µM for the half of the compounds with a filed dose
A number is an active result; [ ] = remark or other dose. Only some compounds are listed: those with a hit (about 21% of all), similar ones and a draw of the others. Unless noted, calls follow the shape of the full dose curve.

How did Cc1ccc(Cn2nc(C)c(C(=O)NCC(c3cccs3)N3CCOCC3)c2Cl)cc1 (stereo not given) do in these assays?
Pf growth 48h: 12µM; Pf growth 96h: inconclusive

How did COc1ccc(C(=O)c2cc3cccc(OC)c3o2)cc1 do in these assays?
SARS PLpro yeast: inactive; Pf growth 48h: inactive; NS1 inh: inactive; Pf growth 96h: inactive; Shiga toxin inh: 98; CHX counter: 41

What do the screens show for `COCC(C)NC(=O)c1cc(-c2cccc(OC)c2)on1` (stereo not given)?
SARS PLpro yeast: inactive; Pf growth 48h: inactive; NS1 inh: inactive; Pf growth 96h: inconclusive; Shiga toxin inh: 81; CHX counter: 28

What do the screens show for `Cc1ccc(C2C(C#N)=C(N)Oc3c2oc(CO)cc3=O)o1` (stereo not given)?
SARS PLpro yeast: inactive; Pf growth 48h: inactive; NS1 inh: inactive; Pf growth 96h: inactive; Shiga toxin inh: inactive; CHX counter: inactive

What do the screens show for `O=C(NCc1ccc(Cl)cc1)c1ccc2ccccc2n1`?
SARS PLpro yeast: inactive; Pf growth 48h: inactive; NS1 inh: inactive; Pf growth 96h: inactive; Shiga toxin inh: inactive; CHX counter: 20

How did COc1ccc(C(C(=O)NC2CCCC2)N(Cc2cccnc2)C(=O)Cc2cccs2)cc1OC (stereo not given) do in these assays?
SARS PLpro yeast: inactive; Pf growth 48h: inactive; NS1 inh: inactive; Pf growth 96h: inactive; Shiga toxin inh: inactive; CHX counter: inactive

How did Cc1ccc(C(=O)N2CCN(c3cc4c(cc3[N+](=O)[O-])n(C)c(=O)n4C)CC2)cc1 do in these assays?
SARS PLpro yeast: 8.91µM; Pf growth 48h: inactive; NS1 inh: inactive; Pf growth 96h: inconclusive; Shiga toxin inh: inactive; CHX counter: inactive

How did c1ccc(COc2cccc(CN3CCCCC3)c2)cc1 do in these assays?
SARS PLpro yeast: inactive; Pf growth 48h: inactive; NS1 inh: inactive; Pf growth 96h: inactive; Shiga toxin inh: inactive; CHX counter: inactive

How did O=C(NCCCn1cccn1)c1cc(COc2ccc(F)cc2Cl)on1 do in these assays?
SARS PLpro yeast: inactive; Pf growth 48h: inactive; NS1 inh: inactive; Pf growth 96h: inactive; Shiga toxin inh: 22.2; CHX counter: 19.4

What do the screens show for `N#Cc1ccc(CN2CCN(C(=O)c3cc(Cl)c4c(c3)OCCO4)CC2)cc1`?
SARS PLpro yeast: inactive; Pf growth 48h: inconclusive; Pf growth 96h: inactive

How did Cc1c(C)n(CCN(C)C)c2ccc(C(=O)OCCN(C)C)cc12 do in these assays?
SARS PLpro yeast: inconclusive; Pf growth 48h: inconclusive; NS1 inh: inactive; Pf growth 96h: inactive; Shiga toxin inh: inactive; CHX counter: inactive

What do the screens show for `COC(=O)c1ccc(Nc2nc(C)cc(C)n2)cc1`?
SARS PLpro yeast: inactive; Pf growth 48h: inactive; NS1 inh: inactive; Pf growth 96h: inactive; Shiga toxin inh: inactive; CHX counter: inactive

What do the screens show for `O=C(NC1=NCCS1)C12CC3CC(CC(C3)C1)C2`?
SARS PLpro yeast: inactive; Pf growth 48h: inconclusive; NS1 inh: inactive; Pf growth 96h: inconclusive; Shiga toxin inh: inactive; CHX counter: inactive

What do the screens show for `CC1=C(C(=O)N2CCCC(N3CCN(c4cccc(C(F)(F)F)c4)CC3)C2)OCCO1` (stereo not given)?
SARS PLpro yeast: inactive; Pf growth 48h: inactive; NS1 inh: inactive; Pf growth 96h: 13µM; Shiga toxin inh: inactive; CHX counter: inactive

How did CCCOc1ccc2cc(C(=O)NCc3ccccc3)c(=O)oc2c1 do in these assays?
SARS PLpro yeast: inactive; Pf growth 48h: inactive; NS1 inh: inactive; Pf growth 96h: inactive; Shiga toxin inh: inactive; CHX counter: inactive

Results for COc1ccccc1C(=O)NCCC(=O)N1CCN(S(=O)(=O)c2ccc(Cl)cc2)CC1 ?
SARS PLpro yeast: inactive; Pf growth 48h: inconclusive; Pf growth 96h: 13µM

Results for C/C=C\C1=CCCC1Nc1ncnc2ccc(-c3c(C)noc3C)cc12 (stereo not given) ?
Shiga toxin inh: inactive; CHX counter: inactive

What do the screens show for `Cc1ccc(C(=O)Nc2ccc3c(c2)OCCO3)o1`?
SARS PLpro yeast: inactive; NS1 inh: inactive; Pf growth 96h: inactive; Shiga toxin inh: inactive; CHX counter: 31

What do the screens show for `CCc1ccc2nc(N3CCN(C)CC3)c(C#N)cc2c1`?
SARS PLpro yeast: inactive; Pf growth 48h: inactive; NS1 inh: inactive; Pf growth 96h: inconclusive; Shiga toxin inh: 17.1; CHX counter: 22.4

Results for Cn1cccc1/C=N/NC(=O)c1sc2ccccc2c1Cl ?
SARS PLpro yeast: inactive; Pf growth 48h: inactive; NS1 inh: inactive; Pf growth 96h: inactive; Shiga toxin inh: inactive; CHX counter: 40.4

What do the screens show for `C=CCN(CC=C)C(=S)NC(=O)/C=C/c1ccc(C)cc1`?
SARS PLpro yeast: inconclusive; Pf growth 48h: inactive; NS1 inh: inactive; Pf growth 96h: inconclusive; Shiga toxin inh: inactive; CHX counter: inactive

How did Cc1ccc(NC(=S)NNC(=O)c2ccco2)cc1 do in these assays?
SARS PLpro yeast: inactive; Pf growth 48h: inactive; NS1 inh: inactive; Pf growth 96h: inactive; Shiga toxin inh: 66; CHX counter: 31

What do the screens show for `O=c1c2ccccc2nc(-c2ccco2)n1Cc1ccccc1`?
Pf growth 48h: inactive; NS1 inh: inactive; Pf growth 96h: inconclusive; Shiga toxin inh: 130; CHX counter: 57

What do the screens show for `CC(=O)N/N=C/c1cc(C(C)(C)C)cc(/C=N/NC(C)=O)c1O`?
SARS PLpro yeast: inactive; Pf growth 48h: inactive; NS1 inh: inactive; Pf growth 96h: inactive; Shiga toxin inh: inactive; CHX counter: inactive

Results for O=c1cc(C23CC4CC(CC(C4)C2)C3)[nH][nH]1 ?
Pf growth 48h: inconclusive; NS1 inh: inactive; Shiga toxin inh: inactive; CHX counter: inactive

Results for CN(CCCC1CCCC1)C(=O)c1cc(COc2ccc(F)c(F)c2)on1 ?
SARS PLpro yeast: inactive; Pf growth 48h: inactive; NS1 inh: inactive; Pf growth 96h: inconclusive; Shiga toxin inh: inactive; CHX counter: inactive

How did COc1ccc(S(=O)(=O)CC2(O)CCN(C(=O)CC(C)C)CC2)cc1 do in these assays?
SARS PLpro yeast: inactive; Pf growth 48h: 9.3µM; Pf growth 96h: inactive; Shiga toxin inh: inactive; CHX counter: inactive

What do the screens show for `O=C(NCCc1csc(-c2cccnc2)n1)c1ccccc1`?
SARS PLpro yeast: inactive; Pf growth 48h: inconclusive; NS1 inh: inactive; Pf growth 96h: inconclusive; Shiga toxin inh: inactive; CHX counter: inactive

What do the screens show for `CCCOc1ccccc1NC(=O)Nc1ccccc1Cl`?
SARS PLpro yeast: inactive; Pf growth 48h: inactive[5.75 µM]; Pf growth 96h: 8.3µM; Shiga toxin inh: inactive; CHX counter: inactive

How did O=C(Nc1nc2ccsc2c(=O)s1)c1ccc(F)cc1 do in these assays?
SARS PLpro yeast: inactive; Pf growth 48h: inactive; NS1 inh: inactive; Pf growth 96h: inactive; Shiga toxin inh: 81; CHX counter: 45

Results for COc1ccc(CNC(=O)Cn2c(=O)n(CC(=O)N3CCCCC3)c(=O)c3sccc32)cc1 ?
SARS PLpro yeast: inactive; Pf growth 48h: inconclusive; NS1 inh: inactive; Pf growth 96h: inconclusive; Shiga toxin inh: inactive; CHX counter: inactive

How did CCOC(=O)c1cc(NC(=O)COC)ccc1O do in these assays?
SARS PLpro yeast: inactive; Pf growth 48h: inactive; NS1 inh: inactive; Pf growth 96h: inactive; Shiga toxin inh: inactive; CHX counter: inactive

Results for O=C(CCn1c(=O)[nH]c2ccsc2c1=O)Nc1ccc(F)c(F)c1 ?
SARS PLpro yeast: inactive; Pf growth 48h: inactive; NS1 inh: inactive; Pf growth 96h: inactive; Shiga toxin inh: inactive; CHX counter: inactive

How did CN1[C@@H](c2ccccc2)CC(=NO)C[C@H]1c1ccccc1 do in these assays?
NS1 inh: inactive

Screening data deposited in PubChem BioAssay by National Center for Advancing Translational Sciences (NCATS).
